# Results taken from the supplement of paper PMC7411054.
# How the values were obtained:
# Conditions in all cases: treatment time: 24 h
# A549-ACTB-RAB5A [1] = test: lowest phenotypically active concentration; higher = less potent
# How it was run: (§1)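 After 24 h at 0.3, 1, 3 or 9 µM, with four wells per treatment, fifteen gene-edited A549, HepG2 and WPMY1 reporter lines carrying BFP, GFP and RFP/FusionRed were imaged live. Each well's live-cell features were expressed relative to solvent control wells. Deviation required ≥3 of 4 wells past the 95th percentile of control Euclidean distances, and reproducibility a median replicate Pearson correlation over the 95th percentile of non-replicates. Phenotypic activity rested on both.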
# A549-CANX-COX4 [2] = test: as above
# How it was run: as §1
# A549-GM130-SQSTM1 [3] = test: as above
# How it was run: as §1
# A549-TUBA1B-RELA [4] = test: as above
# How it was run: as §1
# HepG2-ACTB-RAB5A [5] = test: as above
# How it was run: as §1
# A549-ACTB-RAB5A [6] = test: phenotypically active (imaging signature differs from DMSO and reproducible) at any of 0.3-9 uM (binary (1 = active, 0 = inactive)); higher = active
# How it was run: as §1
# A549-CANX-COX4 [7] = test: as above
# How it was run: as §1
# A549-GM130-SQSTM1 [8] = test: as above
# How it was run: as §1
# A549-TP53BP1-CLTA = test: as above
# How it was run: as §1
# A549-TUBA1B-RELA [9] = test: as above
# How it was run: as §1
# HepG2-ACTB-RAB5A [10] = test: as above
# How it was run: as §1
# HepG2-CANX-COX4 = test: as above
# How it was run: as §1
# HepG2-GM130-SQSTM1 = test: as above
# How it was run: as §1
# HepG2-TP53BP1-CLTA = test: as above
# How it was run: as §1
# HepG2-TUBA1B-RELA = test: as above
# How it was run: as §1
# WPMY1-ACTB-RAB5A = test: as above
# How it was run: as §1
# WPMY1-CANX-COX4 = test: as above
# How it was run: as §1
# WPMY1-GM130-SQSTM1 = test: as above
# How it was run: as §1
# WPMY1-TP53BP1-CLTA = test: as above
# How it was run: as §1
# WPMY1-TUBA1B-RELA = test: as above
# How it was run: as §1
SMILES,lowest phenotypically active concentration (A549-ACTB-RAB5A [1]),lowest phenotypically active concentration (A549-CANX-COX4 [2]),lowest phenotypically active concentration (A549-GM130-SQSTM1 [3]),lowest phenotypically active concentration (A549-TUBA1B-RELA [4]),lowest phenotypically active concentration (HepG2-ACTB-RAB5A [5]),phenotypically active (A549-ACTB-RAB5A [6]),phenotypically active (A549-CANX-COX4 [7]),phenotypically active (A549-GM130-SQSTM1 [8]),phenotypically active (A549-TP53BP1-CLTA),phenotypically active (A549-TUBA1B-RELA [9]),phenotypically active (HepG2-ACTB-RAB5A [10]),phenotypically active (HepG2-CANX-COX4),phenotypically active (HepG2-GM130-SQSTM1),phenotypically active (HepG2-TP53BP1-CLTA),phenotypically active (HepG2-TUBA1B-RELA),phenotypically active (WPMY1-ACTB-RAB5A),phenotypically active (WPMY1-CANX-COX4),phenotypically active (WPMY1-GM130-SQSTM1),phenotypically active (WPMY1-TP53BP1-CLTA),phenotypically active (WPMY1-TUBA1B-RELA)
c1ccc2c(c1)Cc1c(Nc3ccc4c(c3)OCCO4)n[nH]c1-2,3 µM,3 µM,3 µM,3 µM,3 µM,1 (active),1 (active),1 (active),1 (active),1 (active),1 (active),1 (active),1 (active),1 (active),1 (active),1 (active),1 (active),1 (active),1 (active),1 (active)
CNC(=O)Nc1ccc(-c2nc(N3CC4CCC(C3)O4)c3cnn(C4CCC5(CC4)OCCO5)c3n2)cc1,≤ 0.3 µM,≤ 0.3 µM,≤ 0.3 µM,≤ 0.3 µM,≤ 0.3 µM,1 (active),1 (active),1 (active),1 (active),1 (active),1 (active),1 (active),1 (active),1 (active),1 (active),1 (active),1 (active),1 (active),1 (active),1 (active)
CS(=O)(=O)c1cccc(CNc2nc(Nc3ccc4c(c3)CCC(=O)N4)ncc2C(F)(F)F)c1,3 µM,3 µM,3 µM,3 µM,1 µM,1 (active),1 (active),1 (active),1 (active),1 (active),1 (active),1 (active),1 (active),1 (active),1 (active),1 (active),1 (active),1 (active),1 (active),1 (active)
O=C(NC(NC(=S)Nc1ccc(F)c([N+](=O)[O-])c1)C(Cl)(Cl)Cl)C(c1ccccc1)c1ccccc1 (stereo not given),3 µM,9 µM,3 µM,9 µM,9 µM,1 (active),1 (active),1 (active),1 (active),1 (active),1 (active),1 (active),1 (active),1 (active),1 (active),1 (active),1 (active),1 (active),1 (active),1 (active)
CCNC(=O)c1noc(-c2cc(C(C)C)c(O)cc2O)c1-c1ccc(CN2CCOCC2)cc1,≤ 0.3 µM,≤ 0.3 µM,≤ 0.3 µM,≤ 0.3 µM,≤ 0.3 µM,1 (active),1 (active),1 (active),1 (active),1 (active),1 (active),1 (active),1 (active),1 (active),1 (active),1 (active),1 (active),1 (active),1 (active),1 (active)
CC(C)c1cc(-c2n[nH]c(=O)n2-c2ccc3c(ccn3C)c2)c(O)cc1O [ganetespib],≤ 0.3 µM,≤ 0.3 µM,≤ 0.3 µM,≤ 0.3 µM,≤ 0.3 µM,1 (active),1 (active),1 (active),1 (active),1 (active),1 (active),1 (active),1 (active),1 (active),1 (active),1 (active),1 (active),1 (active),1 (active),1 (active)
CCN(CC)c1ccc(/C=N/NC(=O)c2ccncc2)c(O)c1,≤ 0.3 µM,1 µM,1 µM,1 µM,≤ 0.3 µM,1 (active),1 (active),1 (active),1 (active),1 (active),1 (active),1 (active),1 (active),1 (active),1 (active),1 (active),1 (active),1 (active),1 (active),1 (active)
COc1ccc2[nH]c(C(=O)c3ccccc3)cc2c1,≤ 0.3 µM,≤ 0.3 µM,≤ 0.3 µM,≤ 0.3 µM,≤ 0.3 µM,1 (active),1 (active),1 (active),1 (active),1 (active),1 (active),1 (active),1 (active),1 (active),1 (active),1 (active),1 (active),1 (active),1 (active),1 (active)
COc1cc(C)c(Sc2cnc(NC(=O)c3ccc(CNC(C)C(C)(C)C)cc3)s2)cc1C(=O)N1CCN(C(C)=O)CC1 (stereo not given),1 µM,9 µM,3 µM,1 µM,3 µM,1 (active),1 (active),1 (active),1 (active),1 (active),1 (active),1 (active),1 (active),1 (active),1 (active),1 (active),1 (active),1 (active),1 (active),1 (active)
COc1cc2nc(N3CCCN(C)CC3)nc(NC3CCN(Cc4ccccc4)CC3)c2cc1OC,≤ 0.3 µM,1 µM,≤ 0.3 µM,≤ 0.3 µM,≤ 0.3 µM,1 (active),1 (active),1 (active),1 (active),1 (active),1 (active),1 (active),1 (active),1 (active),1 (active),1 (active),1 (active),1 (active),1 (active),1 (active)
Clc1ccc(C2(c3ccc(-c4cn[nH]c4)cc3)CCNCC2)cc1,≤ 0.3 µM,≤ 0.3 µM,≤ 0.3 µM,≤ 0.3 µM,≤ 0.3 µM,1 (active),1 (active),1 (active),1 (active),1 (active),1 (active),1 (active),1 (active),1 (active),1 (active),1 (active),1 (active),1 (active),1 (active),1 (active)
